Test results from PubChem BioAssay (NCI).
Compounds without any hit were thinned out: in the full panel of roughly 79,000, 15% have a hit. Rule as the data show it: active = growth inhibition above about 70%; inactive = the rest. Where a SMILES comes first, the peptide text is derived from it.

What was measured:
[1] = NCI Yeast Anticancer Drug Screen. Data for the rad50 strain (AID 155);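 also: 0% = growth of vehicle-only cultures of the same strain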; conditions: S. cerevisiae rad50 strain growth inhibition; at 50.0 µM; hits give high values
Summary of the method: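 Inhibition values express reduced yeast growth in compound-treated cultures relative to vehicle-treated controls.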

[2] = NCI Yeast Anticancer Drug Screen. Data for the mec2-1 strain (AID 157); conditions: S. cerevisiae mec2-1 strain, at 50.0 µM, hits give high values
Summary of the method: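 Compounds were applied to mec2-1 yeast cells. Their growth was then compared with that of vehicle-treated cultures to give growth inhibition.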

[3] = NCI Yeast Anticancer Drug Screen. Data for the sgs1 mgt1 strain (AID 161);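 also: 0% = growth of cultures given vehicle only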; conditions: S. cerevisiae sgs1 mgt1 strain, at 50.0 µM, hits give high values
Summary of the method: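 Growth of a repair-deficient yeast mutant was monitored after compound treatment and expressed as inhibition relative to vehicle-treated cultures.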

[4] = NCI Yeast Anticancer Drug Screen. Data for the cln2 rad14 strain (AID 165);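 also: 0% = growth equal to vehicle treated cultures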; conditions: S. cerevisiae cln2 rad14 strain, at 50.0 µM, hits give high values
Summary of the method: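 Strain: cln2 rad14 yeast, altered in cell cycle control and DNA damage repair. Read-out: growth inhibition vs vehicle.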

[5] = NCI Yeast Anticancer Drug Screen. Data for the bub3 strain (AID 167); conditions: S. cerevisiae bub3 mutant strain, at 50.0 µM, hits give high values
Summary of the method: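 Steps: expose the mutant yeast strain to compound; grow alongside vehicle-treated cultures; measure growth; express inhibition against the vehicle cultures.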

[6] = NCI Yeast Anticancer Drug Screen. Data for the mlh1 rad18 strain (AID 175); conditions: S. cerevisiae mlh1 rad18 strain growth inhibition; at 50.0 µM; hits give high values
Summary of the method: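 A repair-deficient yeast strain is exposed to test compound, and growth is scored relative to vehicle-treated controls.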

Measured: growth inhibition

CCC1(c2ccccc2)SCC(=O)NC1=O (stereo not given)
inactive: [1] 21.1% | [2] 4.5% | [3] 12.8% | [4] 10.8% | [5] 18.4% | [6] 6.95%

CC(C)CCC(=O)O
inactive: [1] -8.45% | [2] -9.1% | [3] -4.4% | [4] -9.6% | [5] 3.8% | [6] -10.4%

O=C(CCN1C(=O)CC1c1ccco1)N1CCOCC1 (stereo not given)
inactive: [1] -1.55% | [2] -36.1% | [3] -10.5% | [4] 13.1% | [5] -18.2% | [6] 13.3%

CC(=O)OCC(OC(C)=O)C1OC(OCc2ccccc2)C(OC(C)=O)C(OC(C)=O)C1OC(C)=O (stereo not given)
inactive: [1] -10.1% | [2] -4.2% | [3] -17.6% | [4] 44% | [5] -3% | [6] -5.85%

O=C(O)C1C2C=CC(O2)C1C(=O)NCc1ccncc1 (stereo not given)
inactive: [1] -10% | [2] 14.7% | [3] -7.8% | [4] -30.1% | [5] -32.5% | [6] 3.35%

CCOC(=O)C1CCCC1S(=O)(=O)c1ccc(C)cc1 (stereo not given)
inactive: [1] -20% | [2] -15.3% | [3] -27.4% | [4] 21.9% | [5] 1.75% | [6] -3.5%

CCCCC(C(C)=O)C(=O)CC (stereo not given)
inactive: [1] 26.4% | [2] -25% | [3] 8.8% | [4] -23.2% | [5] -20.5% | [6] 13.1%

COc1ccc2c(c1)c1c3c(ccc4ncn2c43)N(CCO)CCN=1
inactive: [1] -19.6% | [2] -52% | [3] -25.9% | [4] -23.5% | [5] -12% | [6] 1.6%

NC(=O)NCSCNC(N)=O
inactive: [1] -0.7% | [2] -0.2% | [3] -7.35% | [4] 8.15% | [5] -2.75% | [6] 4.5%

O=C1c2ccc(O)cc2OC(c2ccc(O)c(O)c2)C1O (stereo not given)
inactive: [1] 7.6% | [2] -7.25% | [3] 17.8% | [4] 1.85% | [5] 6% | [6] 6.4%

CC1CC2=C(C1)C(C1(C)C(=O)CC3C(C1=O)C3(C)C)C(C)C2=O (stereo not given)
inactive: [1] 2.3% | [2] -24.6% | [3] 5.5% | [4] 3.3% | [5] 4.6% | [6] -44.6%

CC1NC(=O)C2CCCN2C(=O)C2CCCN2C(=O)C(C(C)C)NC(=O)C(Cc2ccccc2)NC(=O)C(Cc2ccccc2)NC(=O)C2CCCN2C(=O)C2CCCN2C(=O)C(Cc2ccccc2)NC(=O)C(Cc2ccccc2)NC1=O (stereo not given) (cyclo(AFFPPFFVPP); configuration not given here)
inactive: [1] 6.65% | [2] -8.5% | [3] -2.35% | [4] 2.8% | [5] 1.25% | [6] 16.6%

Cc1cc(C)[n+](C)c(/C=C/c2cccc([N+](=O)[O-])c2)n1
inactive: [1] 6.55% | [2] -6.95% | [3] 4.85% | [4] 16.4% | [5] 3.4% | [6] 11.1%

N#CC1CC12c1ccccc1C(=O)c1ccccc12 (stereo not given)
inactive: [1] -1.9% | [2] 0.25% | [3] 0.8% | [4] -16.1% | [5] -21.4% | [6] -4.75%

c1ccc(CNC2CC3CCC2C3)cc1 (stereo not given)
inactive: [1] -17.6% | [2] -5.5% | [3] -10.8% | [4] -5.15% | [5] -16.4% | [6] -1.3%

CC(/C=N\NC(=S)SCc1ccccc1)=N/N=C(N)N
inactive: [1] 52.4% | [2] 50.2% | [3] 57.2% | [4] -3.7% | [5] 52.9% | [6] 64.6%

CCOC(=O)C(C#N)CCC(C)=O (stereo not given)
inactive: [1] -12.3% | [2] -11.1% | [3] 17.4% | [4] -24.4% | [5] -7.8% | [6] -28.6%

CC1c2ccc3ccccc3c2C(=O)c2cccc(Cl)c21 (stereo not given)
inactive: [1] 0.45% | [2] 31.9% | [3] 14.7% | [4] -42.6% | [5] -5.65% | [6] -1.65%

FC(F)(c1nn[nH]n1)C(F)(F)C(F)(F)c1nn[nH]n1
inactive: [1] -6.8% | [2] -2.6% | [3] -10.8% | [4] -36.2% | [5] -1.05% | [6] -2.95%

CCC1C(OC)=CC(CC)(CO)C=C1OC (stereo not given)
inactive: [1] 4.35% | [2] -3.45% | [3] 6.15% | [4] 14.2% | [5] 6.8% | [6] -6.3%
